Data: the supplement of paper PMC8773631
Counter-ions that a name gives are not always drawn. ± gives the uncertainty stated by the source.

System: NCC-MFS5-C1
Assay: cell viability relative to DMSO control; higher = less growth inhibition
Details: 10 µM; treatment time: 3 days
Description: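 NCC-MFS5-C1 myxofibrosarcoma cells (1x10^4 per well, 384-well) were treated on day 2 with 10 µM of each drug. On day 5, viability was read by CCK-8 absorbance at 450 nm and normalised to the DMSO control (%), n = 2.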

Structure (SMILES) | cell viability [%]
CCOc1cc(C(C)(C)C)ccc1C1=N[C@@](C)(c2ccc(Cl)cc2)[C@@](C)(c2ccc(Cl)cc2)N1C(=O)N1CCN(CCCS(C)(=O)=O)CC1 | 96 ± 5.5
CCCCC1C(=O)N(c2ccccc2)N(c2ccccc2)C1=O [Phenylbutazone] | 72.5 ± 5.7
CCN(CC)CCOc1ccc(C(=C(Cl)c2ccccc2)c2ccccc2)cc1 [Clomifene citrate] | 85.1 ± 8.8
COc1c2ccoc2cc2oc(=O)ccc12 [Bergapten] | 105 ± 18
N=C(N)NC(=N)N1CCOCC1 [Moroxydine HCl] | 91.2 ± 3.7
Nc1nc(Cl)nc2c1ncn2[C@@H]1O[C@H](CO)[C@@H](O)[C@@H]1F [Clofarabine] | 98.8 ± 21
Nc1nc2[nH]cnc2c(=S)[nH]1 [Thioguanine] | 90.3 ± 0.61
O=c1c(-c2ccc(O)cc2)coc2cc(O)cc(O)c12 [Genistein] | 81.4 ± 10
CCCS(=O)(=O)Nc1ccc(F)c(C(=O)c2c[nH]c3ncc(-c4ccc(Cl)cc4)cc23)c1F [Vemurafenib (PLX4032, RG7204)] | 76 ± 3.5
COc1cc2ncnc(Nc3ccc(F)c(Cl)c3)c2cc1NC(=O)/C=C/CN1CCCCC1 | 82.9 ± 3.8
O=C(CCCCCCC(=O)Nc1ccccc1)NO [Vorinostat (SAHA, MK0683)] | 34.5 ± 7.2
Nc1ncn([C@@H]2O[C@H](CO)[C@@H](O)[C@H]2O)c(=O)n1 [Azacitidine] | 104 ± 13
S=c1[nH]cnc2nc[nH]c12 [Mercaptopurine (6-MP)] | 93.5 ± 3
CNC(=O)c1ccccc1Sc1ccc2c(/C=C/c3ccccn3)n[nH]c2c1 [Axitinib] | 79.1 ± 4.4
COc1c2occc2cc2ccc(=O)oc12 [Methoxsalen] | 116 ± 22
Nc1nc(Cl)nc2c1ncn2[C@H]1C[C@H](O)[C@@H](CO)O1 [Cladribine] | 80 ± 9.5
Clc1ccc(C(c2ccccc2Cl)C(Cl)Cl)cc1 (stereo not given) [Mitotane] | 76.1 ± 3.1
CC(=O)O[C@]1(C(C)=O)CC[C@H]2[C@@H]3C=C(C)C4=CC(=O)CC[C@]4(C)[C@H]3CC[C@@]21C [Megestrol Acetate] | 93.9 ± 4
O=C(c1ccc(OCCN2CCCCC2)cc1)c1c(-c2ccc(O)cc2)sc2cc(O)ccc12 [Raloxifene HCl] | 85 ± 1
CCc1ccc(CCOc2ccc(CC3SC(=O)NC3=O)cc2)nc1 (stereo not given) [Pioglitazone] | 95.3 ± 2.9

Structure (SMILES) | cell viability [%]
Cc1cccc(N(C)C(=S)Oc2ccc3ccccc3c2)c1 [Tolnaftate] | 103 ± 6.7
Cc1nc(Nc2ncc(C(=O)Nc3c(C)cccc3Cl)s2)cc(N2CCN(CCO)CC2)n1 [Dasatinib] | 55.3 ± 5.5
CNC(=O)c1ccc(-c2cnc3ncc(Cc4ccc5ncccc5c4)n3n2)cc1F | 80.9 ± 7.9
CNC[C@H](O)c1ccc(O)c(O)c1 [Epinephrine Bitartrate] | 106 ± 5.9
COc1cc2c(cc1O)CC[C@@H]1[C@@H]2CC[C@]2(C)[C@@H](O)CC[C@@H]12 [2-Methoxyestradiol (2-MeOE2)] | 57.5 ± 7.6
CC/C(=C(/CC)c1ccc(O)cc1)c1ccc(O)cc1 [Diethylstilbestrol] | 87.8 ± 22
CCN1CCN(c2ccc(Nc3cc(N(C)C(=O)Nc4c(Cl)c(OC)cc(OC)c4Cl)ncn3)cc2)CC1 | 59.8 ± 5.6
CO[C@@]12[C@H](COC(N)=O)C3=C(C(=O)C(C)=C(N)C3=O)N1C[C@@H]1N[C@@H]12 [Mitomycin C] | 41.7 ± 3.7
CC[C@]1(O)C[C@H]2CN(CCc3c([nH]c4ccccc34)[C@@](C(=O)OC)(c3cc4c(cc3OC)N(C=O)[C@H]3[C@@](O)(C(=O)OC)[C@H](OC(C)=O)[C@]5(CC)C=CCN6CC[C@]43[C@@H]65)C2)C1 [Vincristine] | 29.8 ± 4.2
COc1cc2c(Oc3ccc4[nH]c(C)cc4c3F)ncnc2cc1OCCCN1CCCC1 [Cediranib (AZD2171)] | -0.717 ± 0.35
CNC(=O)c1cc(Oc2ccc(NC(=O)Nc3ccc(Cl)c(C(F)(F)F)c3)cc2)ccn1 [Sorafenib Tosylate] | 45.3 ± 1.9
Nc1nc(F)nc2c1ncn2[C@@H]1O[C@H](CO)[C@@H](O)[C@@H]1O [Fludarabine] | 96.3 ± 7.3
Cc1nc(NC(=O)N2CCC[C@H]2C(N)=O)sc1-c1ccnc(C(C)(C)C(F)(F)F)c1 [Alpelisib] | 92.6 ± 1
CCCCNc1ncc(-c2ccc(CN3CCOCC3)cn2)c(NC2CCC(O)CC2)n1 (stereo not given) | 36.41 ± 0.22
COC(=O)C[C@](O)(CCCC(C)(C)O)C(=O)O[C@@H]1C(OC)=C[C@]23CCCN2CCc2cc4c(cc2[C@H]13)OCO4 [Homoharringtonine] | 54 ± 5.4
O=c1[nH]c(=O)n([C@H]2C[C@H](O)[C@@H](CO)O2)cc1F [Floxuridine] | 80 ± 3.9
CC1=C(/C=C/C(C)=C/C=C/C(C)=C/C(=O)O)C(C)(C)CCC1 [Tretinoin] | 78.5 ± 4.5
NCC(=O)CCC(=O)O [5-Aminolevulinic acid HCl] | 85.7 ± 2.2
O=NN(CCCl)C(=O)NC1CCCCC1 [Lomustine] | 84.1 ± 18
Nc1cc(C(Cl)=C(Cl)Cl)c(S(N)(=O)=O)cc1S(N)(=O)=O [Clorsulon] | 89.3 ± 2.4
